An excerpt weighted towards active compounds, which were near 8.3% of everything screened.
HCV inh = inhibitors of hepatitis C virus infection; Huh7.5.1 HCVcc-Cre infection, luciferase reporter, 44 h; Potency, µM (top dose mostly 41.8 µM), most hits filed as inhibitors; 3.4% of 340,000 active; AID 651820
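Cells (1,000/well) were plated 4 h before compound, then infected with HCVcc-Cre virus (~0.5 moi). After 44 h further culture, infection was read as luciferase luminescence following a 15 min substrate incubation at room temperature.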
LASV entry inh = inhibitors of Lassa virus binding or cell entry | Potency, µM (series often up to 37.9 µM), actives largely listed as inhibitors | 1.2% of 300,000 active | AID 540256 | Lassa virus pseudotype entry inhibition, cell reporter; calls by dose curve; tested in HEK293 cells; also: nearly all actives have a fitted effect of over 50% in size
FMDV inh = antivirals against foot and mouth disease virus; 1.2% of 410,000 active; FMDV antiviral cell-based qHTS; Potency, µM (titrated, usually from 57.9 µM), usual class: inhibitors; calls by dose curve; tested in HEK293T cells; also: read-out not given here; nearly all actives have a fitted effect of over 45% in size
HCMV antiviral = blocks human cytomegalovirus replication; HFF cells, HCMV-luciferase reporter, 72 h; stronger effect = lower value; activity change, negative = inhibition, % at 57.5 µM; 4.5% of 410,000 active; AID 1259415; in the data active = activity change below about -60%; inconclusive = no clear call, values can overlap the other calls; inactive = above about -39%
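Steps: HFFs plated, 16 h 37C; compounds added; HCMV-luciferase added to MOI 1 PFU/cell; 72 h 37C; OneGlo reagent, 5 min room temperature; luminescence read, normalized to controls.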
MARV entry inh = blocks Marburg virus binding to or entry into cells | Marburg virus pseudotyped entry inhibition, cell reporter | Potency, µM (top dose mostly 37.8 µM), usual class: inhibitors | 1.8% of 300,000 active | AID 540276; calls by dose curve; tested in HEK293 cells
Giardia FBPA inh = inhibitors of Giardia lamblia fructose-1,6-bisphosphate aldolase. A8B2U2. Potency, µM (series often up to 59.6 µM), actives largely listed as inhibitors. 0.71% of 290,000 active. purified Giardia FBPA; also: nearly all actives have a fitted effect of over 55% in size
Target sequence (A8B2U2 whole entry, looked up): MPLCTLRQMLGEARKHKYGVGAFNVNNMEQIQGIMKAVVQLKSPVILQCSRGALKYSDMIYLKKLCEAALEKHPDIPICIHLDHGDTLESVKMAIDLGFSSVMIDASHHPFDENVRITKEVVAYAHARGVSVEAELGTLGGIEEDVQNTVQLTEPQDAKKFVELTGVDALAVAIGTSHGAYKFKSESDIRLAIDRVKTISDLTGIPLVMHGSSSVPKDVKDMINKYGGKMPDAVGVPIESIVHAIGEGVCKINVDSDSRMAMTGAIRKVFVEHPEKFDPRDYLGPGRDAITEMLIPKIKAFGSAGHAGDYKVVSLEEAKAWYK
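Giardia FBPA (40 nM reagent) was preincubated 10 min at RT with compound (up to 57.5 uM final), then substrate plus GAPDH/TPI/NAD/arsenate coupling system with diaphorase/resazurin was added; resorufin fluorescence (525/598 nm) was read after 20 min.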
A number is an active result; n = inactive; u = inconclusive; x = no result shown; + = active, no number; [ ] = dose if it differs, or a comment. Unless noted, calls follow the shape of the dose curve; as a rule, active = well fitted curve in the direction sought with a large enough effect; inconclusive = small, poorly fitted or top-dose-only effect, or another doubt; inactive = no such curve, though single readings can be large; an effect the other way counts as inactive or inconclusive.

SMILES	HCV inh	LASV entry inh	FMDV inh	HCMV antiviral	MARV entry inh	Giardia FBPA inh
Cc1cc(Cl)c(S(=O)(=O)NC2CCCC2)cc1OCC(=O)NC1CCCCC1	7.08µM	u	n	-90.1	u	n
COc1ccc(C(=O)N(Cc2ccccc2)c2cccc(C)c2)cc1	n	x	n	-60.2	x	x
Nc1ncnc2nc(Cl)[nH]c12	x	x	n	x	x	n
Cc1cc(C)c(C)c(S(=O)(=O)NCc2ccncc2)c1C	7.1µM	u	n	-68	u	n
COc1ccc(C(=O)NCC2(c3ccc(OC)c(OC)c3)CCCC2)c(OC)c1	14.1µM	x	u	n	x	n
CC(C)Oc1ccc(CNC(=O)C2CCN(c3nc4ccccc4nc3C(F)(F)F)CC2)cc1	x	u	u	n	x	x
CCO[C@@H]1OC(C(=O)NCc2nc3ccccc3[nH]2)=C[C@H](C)[C@H]1CCCO	n	x	n	n	x	n
OC(COC(c1ccc(F)cc1)c1ccc(F)cc1)CN1CCc2ccccc2C1 (centres undefined)	u	n	n	-61	u	n
Cc1cc(N2CCOCC2)ccc1/C=C\[N+](=O)[O-]	u	20.6µM	u	-98.3	u	n
Cc1cc(OC(=O)N(C)C)nn1C(=O)N(C)C	x	x	x	x	x	n
CCC(=O)N1N=C(c2ccc(NS(=O)(=O)c3ccccc3)cc2)CC1c1ccco1 (centres undefined)	11µM	x	n	n	x	x
Oc1ccc(-c2cn3ccccc3n2)cc1	n	x	n	n	x	n
COc1ccc(CC(=O)NCc2cccc(CNC(=O)Cc3ccc(OC)c(OC)c3)c2)cc1OC	n	x	n	n	x	n
CN(C)S(=O)(=O)c1ccc(Cl)c(NC(=O)C2CCN(S(=O)(=O)c3cccs3)CC2)c1	u	x	u	-66.4	x	x
O=C(O)c1cccc(COc2ccccc2Cl)c1	n	0.517µM	1.41µM	u	0.411µM	u
COc1ccc(NC(=O)CCc2c(C)nc3nc(CNC(=O)OC(C)(C)C)nn3c2C)cc1OC	x	n	n	n	n	x
O=c1oc2ccc(Cl)cc2cc1-c1nnc(Nc2cccc(C(F)(F)F)c2)s1	n	n	n	-64	n	n
O=C(O)c1cccc(N/N=C/c2cc(Br)cc(Br)c2O)c1	n	n	n	n	n	n
COc1cc(/C=C/C(=O)OCC(=O)N2CCCc3ccccc32)ccc1O	n	n	n	n	1.26µM	x
COc1ccc(-c2noc(-c3cc(C(C)C)[nH]n3)n2)cc1	x	u	n	n	x	x
Cc1ccc2[nH]c3c(c2c1)CCC[C@H]3C(N)=O	x	x	x	x	n	x
N#Cc1c(-c2ccc(Cl)cc2)[nH]c2ccccc12	x	x	x	n	x	x
O=C(NCCCNc1ccnc2cc(Cl)ccc12)c1ccccc1F	10µM	x	n	n	x	n
CCc1ccc(-n2nc(CO)c(C(=O)NC)n2)cc1	x	n	n	n	u	x
O=C(Nc1nc2ccccc2[nH]1)c1ccc(F)cc1	n	6.5µM	20µM	n	u	n
SMILES	HCV inh	LASV entry inh	FMDV inh	HCMV antiviral	MARV entry inh	Giardia FBPA inh
Cn1cc(-c2ccc3c(c2)N(CC2CCCCC2)C(=O)COC3)cn1	x	x	x	n	x	x
CN(C)c1ccc(C(=O)OCC(=O)N2CCCC2)cc1	n	n	n	n	u	n
C=C(C)CNC(=S)N/N=C/c1ccco1	n	n	n	-61.2	u	n
CC(C)c1ccc(/C=N/NC(=O)c2cccc(Cl)c2)cc1	7.08µM	u	n	n	u	n
O=C(COc1ccc(Br)cc1CO)Nc1ccc(S(=O)(=O)N2CCCC2)cc1	u	n	35.5µM	u	u	x
CCC[C@@H](CN1CCC[C@H]1CN1C(N)=NC[C@H]1C(C)C)N1C[C@@H]([C@H](C)CC)N(CCCC2CCCC2)C1=N	n	x	n	n	x	x
Cc1cc(NC(=O)CSc2ccc(F)cc2)no1	n	x	n	u	x	n
O=C1CCCN2N=C(SCC(=O)Nc3ccccc3C(F)(F)F)SC2=N1	x	n	n	n	n	n
COc1ccc(CN2CC(=O)N(c3cc(Cl)ccc3OC)C2=S)cc1OC	11.2µM	x	u	n	x	n
CN(C)c1ccc(CNC(=O)CN2CCSc3ccc(S(=O)(=O)N(C)C)cc32)cc1	x	n	n	n	x	x
O=C(Nc1cccc(Cl)c1)c1ccc(F)c(S(=O)(=O)NCc2cccs2)c1	u	u	u	-93	u	n
COc1ccc(NC(=O)Nc2cccc([N+](=O)[O-])c2)cc1Cl	u	n	u	-100.0	u	n
Cc1nc2ncnn2c(N2CCN(S(=O)(=O)c3ccc(Br)cc3)CC2)c1C	n	n	u	n	n	n
CCc1ccccc1NC(=O)C1COc2ccccc2C1 (centres undefined)	x	n	n	n	x	x
CNS(=O)(=O)c1cn(CC(=O)Nc2cccc(C(F)(F)F)c2)cc1S(=O)(=O)NC	x	n	n	+	x	x
Cc1cc(NC(=O)COC(=O)c2c(Cl)cccc2Cl)no1	n	x	n	-68	x	x
CCCc1ccc(Oc2cn[nH]c2-c2ccc(O)c(C)c2O)cc1	13µM	n	x	-61	u	n
Cc1cccc(C(=O)Nc2cccc3c2CCCC3)c1	n	n	n	-101	n	n
CN(C)c1ccc(/C=C(\C#N)c2ccccn2)cc1	u	1.4µM	u	-84	1.2µM	n
CCCCc1c(O)c2ccccc2n(CCCC)c1=O	n	n	n	n	n	n
C[C@H]1[C@@H](C(=O)N2CCCC2)CC(=O)C(=NOCc2ccccc2)C[C@H]1c1ccccc1	x	u	x	x	n	x
CCOC(=O)c1c(CSc2ccccc2)n(C)c2cc(Br)c(OCC(O)CNC(CO)(CO)CO)cc12 (centres undefined)	u	u	n	-62.8	u	n
CCN1CCN(C(=O)c2ccc3c(=O)n(Cc4ccccc4OC)c(=S)[nH]c3c2)CC1	11µM	n	n	n	n	n
O=C(c1ccco1)N1CCN(C(=O)C2CCN(S(=O)(=O)c3cnc[nH]3)CC2)CC1	31.6µM	n	n	n	n	n
COc1c2ccccc2nn1-c1ccc(-c2cn(Cc3ccccc3)nn2)cc1	x	x	x	n	x	x
COc1ccc(CCn2nnnc2C2(c3ccc(C)cc3)CC2)cc1	x	n	x	x	n	x
COCc1ccc(CN2CCOc3c(cc(-c4cc(C)c5cccc(OC)c5n4)cc3OC)C2)o1	x	x	n	x	x	x
CC1=C(O)C(=O)[C@H]2O[C@@H]2C1=O	x	x	n	x	x	u
Cc1cc(Oc2ccc3c(-c4ccccn4)noc3n2)ccc1F	x	x	x	n	x	x
CN1CCN(c2ncc3nc(CCc4ccccc4)c(=O)n(Cc4ccc(F)cc4)c3n2)CC1	x	x	n	x	x	n
